Experimental data from PubChem BioAssay (NCI).
The panel holds about 83,000 compounds, 20% with a hit somewhere; the sample as a whole holds those more often.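 Plates (96-well) were seeded with cells, treated with compound at one concentration, and incubated for 48 hours before percent growth was determined.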 A number with no mark means an inactive call. Calls of active or inactive are those of the source.

System: SN12C renal
Test: NCI-60 one-dose screen, 48 h (100 = growth as untreated, 0 = no growth, -100 = all killed)
Conditions: 10 µM unless noted
Experimental: Growth inhibition of the SN12C human tumor cell line is measured as a screen for anti-cancer activity. Cells are grown in 96 well plates and exposed to the test compound for 48 hours. Compounds are tested at a single concentration, which is 10^-5 M for most compounds. The reported endpoint is percent growth (GI% or GIPRCNT), where numbers from 0 - 100% represent growth inhibition, and numbers from -100% - 0 represent cell death. For example, a value of 40 represents 60% growth inhibition. A value of 0 means no net growth occurred over the course of the experiment. A value of -40 indicates 40% of cells at the beginning of the experiment died by the end of the experiment. A value of -100 means all cells are dead at the end of the experiment.
NCI-60 Human Tumor Cell Lines Screen was performed using the standard one-dose NCI protocol, which is described in more detail at https://dtp.cancer.gov/discovery_development/nci-60/default.htm.
Compounds with GIPRCNT values below 10 were considered active. Activity score was based on GIPRCNT using the following formula: […]
Score is 0 for GIPRCNT values of 100 or above, 50 for GIPRCNT values of 0, and 100 for GIPRCNT values of -100.

Q: How did the growth turn out when Cc1cc2nc3c4cc(Cl)ccc4n(CCN(C)C)c3nc2cc1C was run?
A: 17.7%

Q: With COc1cccc(-c2nn(-c3ccccc3)cc2-c2ccnc(NCCCNS(=O)(=O)c3ccc(C(F)(F)F)cc3)c2)c1 as the compound, how does the growth read?
A: 23%

Q: With O=C(c1ccccc1)C(CN1CCOCC1)c1ccccc1 (stereo not given) as the compound, how does the growth read?
A: 28.1%

Q: Which growth does the source give for N=C(N)c1ccc(-c2ccc(-c3cc(F)cc(F)c3)o2)nc1 here?
A: 86.9%

Q: For O=c1[nH]c(=S)[nH]c2nc[nH]c12, which growth is on record?
A: 96.2%

Q: With Cc1ccc(-c2nc([P+](c3ccccc3)(c3ccccc3)c3ccccc3)c(N3CCOCC3)o2)cc1 as the compound, how does the growth read?
A: 1.43% (active)

Q: How did the growth turn out when O=C1/C(=C\C(Cl)=C/c2ccc([N+](=O)[O-])cc2)SC(=S)N1CCc1ccc(O)cc1 was run?
A: -9.23% (active)

Q: With Nc1ccc(Br)cn1 as the compound, how does the growth read?
A: 96.3%

Q: For N#C/C(=C\c1ccc(-c2cccc(C(F)(F)F)c2)o1)c1nc(-c2ccco2)cs1, which growth is on record?
A: 89.2%

Q: NCCn1cc(-c2nc(-c3c[nH]c4ncccc34)cs2)c2ccccc21 was tested. Which growth did it give?
A: 78.7%

Q: Which growth does the source give for CC(C)/C=C/CC[C@](C)(O)[C@H]1CC[C@]2(C)[C@@H]1CC[C@@H]1[C@@]3(C)C/C(=C/c4cccc(C(F)(F)F)c4)C(=O)C(C)(C)[C@@H]3CC[C@]12C here?
A: 89.2%

Q: COC(=O)[C@]12CC[C@@H](C(=O)/C=C/c3cccnc3)[C@@H]1[C@H]1CC[C@@H]3[C@@]4(C)C/C(=C/c5cccnc5)C(=O)C(C)(C)[C@@H]4CC[C@@]3(C)[C@]1(C)CC2 was tested. Which growth did it give?
A: -77.8% (active)

Q: For Cc1ccncc1C(=O)O, which growth is on record?
A: 94.6%

Q: CCN1CCN(C(=O)[C@]23CC[C@@H](C)[C@H](C)[C@H]2C2=CC[C@@H]4[C@@]5(C)C/C(=C/c6cccc(OC)c6OC)C(=O)C(C)(C)[C@@H]5CC[C@@]4(C)[C@]2(C)CC3)CC1 was tested. Which growth did it give?
A: 43.2%

Q: CC/C(=N/NC(N)=O)c1ccccc1 was tested. Which growth did it give?
A: 106%

Q: For O=C(CI)Nc1ccc(O)c2ccccc12, which growth is on record?
A: -34.9% (active)

Q: C/C(=N/NC(N)=S)C(=O)O was tested. Which growth did it give?
A: 80.6%

Q: How did the growth turn out when COC(=O)[C@]12CC[C@@H](C)[C@H](C)[C@@H]1C1=CC[C@@H]3[C@@]4(C)CC(=O)[C@H](OC(=O)c5ccco5)[C@@]5(C)COC(=C45)C[C@@]3(C)[C@]1(C)CC2 was run?
A: 36%

Q: With C=C(C)[C@@H]1CC[C@]2(C)[C@H](CC=C3[C@@H]4CC(C)(C)CC[C@]4(C=O)CC[C@]32C)[C@@]1(C)CCCN as the compound, how does the growth read?
A: 66.7%

Q: For CC(=O)c1c(C)[nH]c(-c2nc3ccc(N4CCN(C)CC4)cc3[nH]2)c1-c1ccc(OCC2CCOCC2)cc1, which growth is on record?
A: 39.9%

Q: With CC(C)=CCC[C@](C)(O)[C@H]1CC[C@]2(C)[C@@H]1CC[C@@H]1[C@@]3(C)C/C(=C/c4ccc(Br)cc4)C(=O)C(C)(C)[C@@H]3CC[C@]12C as the compound, how does the growth read?
A: 88%

Q: For C=C(C)[C@@H]1CC[C@]2(C(=O)N3CCN(CC)CC3)CC[C@]3(C)[C@H](CC[C@@H]4[C@@](C)(CCC(=O)N5CCN(CC)CC5)[C@H](C(=C)C)CC[C@]43C)[C@@H]12, which growth is on record?
A: 66.9%

Q: How did the growth turn out when COc1ccc2c(c1)c(-c1nc(-c3cn(C)c4ncccc34)cs1)cn2CCCN1CCCCC1 was run?
A: 76.2%

Q: How did the growth turn out when OCC12CCCC(CO)(COC1)C2O (stereo not given) was run?
A: 101%

Q: How did the growth turn out when COc1ccc(-c2cc(-c3c(C)oc4cc5occc5c(OC)c4c3=O)nc(N)c2C#N)cc1OC was run?
A: 77.6%

Q: For Cc1cc(Cl)c2c(N(C)C)cccc2n1, which growth is on record?
A: 102%

Q: For COC(=O)CCCCCn1c2ccccc2c2c3c(c4c5ccccc5[nH]c4c21)C(=O)N(O)C3=O, which growth is on record?
A: 37.8%

Q: How did the growth turn out when Cn1cc(-c2nc(-c3c[nH]c4ncccc34)cs2)c2ccccc21 was run?
A: 90%

Q: c1cnc2[nH]cc(-c3csc(-c4cn(CCCN5CCCCC5)c5ccccc45)n3)c2c1 was tested. Which growth did it give?
A: 63.4%

Q: Which growth does the source give for O=C1c2cc3c(cc2-c2c1c1ccc(F)cc1c(=O)n2CCCN1CCOCC1)OCO3 here?
A: 33.2%

Q: With Cn1cc(-c2csc(-c3cn(C(=O)OC(C)(C)C)c4ccccc34)n2)c2cccnc21 as the compound, how does the growth read?
A: 87.6%

Q: How did the growth turn out when CCCCC[C@H]1C/C=C2/C(=O)C(Cl)=C[C@@H]2C/C=C\CCCC(=O)O[C@@H](CCCCC)C/C=C2/C(=O)C(Cl)=C[C@@H]2C/C=C\CCCC(=O)O1 was run?
A: -42.2% (active)

Q: With Oc1cc(/C=C/c2nc(N3CCOCC3)c3cc(Cl)c(Cl)cc3n2)cc(O)c1O as the compound, how does the growth read?
A: 104%

Q: Which growth does the source give for CCc1ccc(-c2ccc(Nc3ccccc3)nn2)cc1S(N)(=O)=O here?
A: 88.6%

Q: For O=C(/C=C\c1ccc2c(c1)OCO2)/C=C/c1ccc2c(c1)OCO2, which growth is on record?
A: 86.5%

Q: COC(=O)[C@]12CC[C@@H](C(/C=C/c3cccnc3)=N/O)[C@@H]1[C@H]1CC[C@@H]3[C@@]4(C)CC(=C/c5cccnc5)/C(=N/O)C(C)(C)[C@@H]4CC[C@@]3(C)[C@]1(C)CC2 was tested. Which growth did it give?
A: 44.5%

Q: With CCC1C(=O)COC1=O (stereo not given) as the compound, how does the growth read?
A: 104%

Q: For N#CCCCCCn1c2ccccc2c2c3[nH]c(=O)[nH]c(=O)c3c3c4ccccc4n(CCCCCC#N)c3c21, which growth is on record?
A: 26.2%

Q: With Cc1cc(N2CCN(C)CC2)nc(N(CCNc2ccnc3cc(Cl)ccc23)Cc2ccco2)n1 as the compound, how does the growth read?
A: 58.3%

Q: How did the growth turn out when O=[N+]([O-])c1cc(S(=O)(=O)c2ccc(F)c([N+](=O)[O-])c2)ccc1F was run?
A: 108%
